# Measurements as given in PubChem BioAssay (NCATS).
# Inconclusive results are not listed. A call without a number means that no potency is given here. A number with no mark means an inactive call. Active and inactive are the calls of the source. Unless noted, the call rests on the fitted dose curve; in most records, active means well fitted curve in the direction sought with a large enough effect; inconclusive means small, poorly fitted or top-dose-only effect, or another doubt; inactive means no such curve, though single readings can be large; an effect the other way counts as inactive or inconclusive.
# Legend:
# [1] = molecular target: Cytochrome P450 3A4 (Homo sapiens) (UniProt P08684); experiment: qHTS Assay for Inhibitors and Substrates of Cytochrome P450 3A4 (AID 884); settings: recombinant CYP3A4, Luciferin-PPXE luminescence; series mostly up to 57.1 µM; further: nearly all actives have a fitted effect of over 50% in size; further: potency means the concentration at half of the fitted maximal effect
# How it was run: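 Luminescent readout of luciferin produced by CYP3A4 (20 nM) dealkylation of Luciferin-PPXE, 25 uM (its KM). NADPH-driven reaction ran 60 min at RT after 10 min compound preincubation; data scaled to 57 uM ketoconazole as 100% inhibition.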
# [2] = molecular target: Luciferin 4-monooxygenase (Photinus pyralis) (UniProt P08659); experiment: Biochemical firefly luciferase enzyme assay for NPC (AID 624030);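 further: purified P. pyralis luciferase at 10 nM with luciferin and ATP substrate; nearly all actives have a fitted effect of over 70% in size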; settings: purified P. pyralis luciferase, luminescence, 5 min; series mostly up to 58.6 µM
# How it was run: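 Counter-screen for direct inhibition of the luciferase enzyme by approved-drug library compounds, run at 10 nM enzyme in 50 mM Tris acetate (final). Luminescence was read within 5 min of enzyme-buffer addition and normalized to PTC124 versus DMSO (0%).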
# [3] = molecular target: ATP-dependent 6-phosphofructokinase (Trypanosoma brucei brucei) (UniProt O15648); experiment: qHTS Assay to Find Inhibitors of T. brucei phosphofructokinase: hit validation (AID 492961);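 further: luminescence reports ADP formed as PFK phosphorylates fructose-6-phosphate with ATP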; settings: T. brucei PFK, ADP-Glo luminescence; series mostly up to 51.4 µM
# How it was run: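 PFK 1.25 nM, F6P 0.5 mM, ATP 0.1 mM, MgCl2 5 mM, 0.1 M TEA pH 8.0, Tween20 0.01%, BSA 0.1%; 45 min RT. ADP-Glo two-step detection, luminescence. qHTS titration; curve fitting with curve-class categorization.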
# [4] = S16 Schwann cell viability assay (CellTiter-Glo assay) (AID 624031); settings: S16 rat Schwann cells viability, 24 h; series mostly up to 57.5 µM;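 further: cellular ATP luminescence as a viability measure; nearly all actives have a fitted effect of over 70% in size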
# How it was run: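 Untransfected S16 rat Schwann cells; compound 24 h, 37 °C/5% CO2; CellTiter-Glo ATP luminescence. % activity vs no-cell wells and DMSO controls (0%); concentration-effect curves classed by r2, response magnitude, activity.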
# [5] = S16 Schwann cell PMP22 intronic element beta-lactamase assay (AID 624044; calls by dose curve; further: nearly all actives have a fitted effect of over 15% in size); settings: S16 rat Schwann cells, PMP22 element beta-lactamase FRET, 24 h; series mostly up to 38.3 µM
# How it was run: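 Beta-lactamase reporter under a PMP22 intronic regulatory element in stable S16 rat Schwann cells; 24 h compound exposure. 460 nm blue signal normalized between DMSO (0%) and potassium clavulanate, with 535 nm FRET tracking viability; curves classed by r2 and response.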
# 3D7 = experiment: qHTS profiling for inhibitors of Plasmodium falciparum proliferation (AID 504749); further: nearly all actives have a fitted effect of over 60% in size; further: potency means the concentration at half of the fitted maximal effect; settings: P. falciparum in erythrocytes, SYBR Green DNA, 72 h; series mostly up to 28.7 µM
# How it was run: (§1)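 Fluorescence of SYBR Green-bound parasite DNA, read at 485/535 nm, served as the growth measure. Infected erythrocytes were cultured with compound 72 h; artemisinin (0.29 uM) and DMSO wells defined the normalization range.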
# AS120 = experiment: as above; settings: P. falciparum in erythrocytes, SYBR Green DNA, 72 h; series mostly up to 28.7 µM
# How it was run: as §1
# ATS189 = experiment: as above; settings: P. falciparum in erythrocytes, SYBR Green DNA, 72 h; series mostly up to 28.7 µM
# How it was run: as §1
# CP191 = experiment: as above; settings: P. falciparum in erythrocytes, SYBR Green DNA, 72 h; series mostly up to 28.7 µM
# How it was run: as §1
# CP203 = experiment: as above; settings: P. falciparum in erythrocytes, SYBR Green DNA, 72 h; series mostly up to 28.7 µM
# How it was run: as §1
# CP237 = experiment: as above; settings: P. falciparum in erythrocytes, SYBR Green DNA, 72 h; series mostly up to 28.7 µM
# How it was run: as §1
# CP250 = experiment: as above; settings: P. falciparum in erythrocytes, SYBR Green DNA, 72 h; series mostly up to 28.7 µM
# How it was run: as §1
# CP252 = experiment: as above; settings: P. falciparum in erythrocytes, SYBR Green DNA, 72 h; series mostly up to 28.7 µM
# How it was run: as §1
# CP291 = experiment: as above; settings: P. falciparum in erythrocytes, SYBR Green DNA, 72 h; series mostly up to 28.7 µM
# How it was run: as §1
# DFO2036 = experiment: as above; settings: P. falciparum in erythrocytes, SYBR Green DNA, 72 h; series mostly up to 28.7 µM
# How it was run: as §1
# Dd2 = experiment: as above; settings: P. falciparum in erythrocytes, SYBR Green DNA, 72 h; series mostly up to 28.7 µM
# How it was run: as §1
# FAB9 = experiment: as above; settings: P. falciparum in erythrocytes, SYBR Green DNA, 72 h; series mostly up to 28.7 µM
# How it was run: as §1
# HB3 = experiment: as above; settings: P. falciparum in erythrocytes, SYBR Green DNA, 72 h; series mostly up to 28.7 µM
# How it was run: as §1
# PC49 = experiment: as above; settings: P. falciparum in erythrocytes, SYBR Green DNA, 72 h; series mostly up to 28.7 µM
# How it was run: as §1
# W2 = experiment: as above; settings: P. falciparum in erythrocytes, SYBR Green DNA, 72 h; series mostly up to 28.7 µM
# How it was run: as §1
# Sequence of ATP-dependent 6-phosphofructokinase (Trypanosoma brucei brucei) (O15648 whole entry, looked up): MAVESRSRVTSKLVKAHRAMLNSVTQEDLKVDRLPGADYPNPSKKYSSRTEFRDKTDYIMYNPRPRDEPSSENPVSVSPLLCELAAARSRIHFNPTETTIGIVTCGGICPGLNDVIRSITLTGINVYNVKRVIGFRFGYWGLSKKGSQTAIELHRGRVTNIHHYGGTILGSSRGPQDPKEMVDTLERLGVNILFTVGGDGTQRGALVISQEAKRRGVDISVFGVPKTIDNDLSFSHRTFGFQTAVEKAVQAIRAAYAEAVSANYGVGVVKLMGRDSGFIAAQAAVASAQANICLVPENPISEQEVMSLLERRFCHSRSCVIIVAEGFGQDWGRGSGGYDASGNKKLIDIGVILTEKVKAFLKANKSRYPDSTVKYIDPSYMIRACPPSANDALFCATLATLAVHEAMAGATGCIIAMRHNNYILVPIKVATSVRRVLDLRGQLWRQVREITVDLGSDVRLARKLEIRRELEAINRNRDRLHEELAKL
# Sequence of Luciferin 4-monooxygenase (Photinus pyralis) (P08659 whole entry, looked up): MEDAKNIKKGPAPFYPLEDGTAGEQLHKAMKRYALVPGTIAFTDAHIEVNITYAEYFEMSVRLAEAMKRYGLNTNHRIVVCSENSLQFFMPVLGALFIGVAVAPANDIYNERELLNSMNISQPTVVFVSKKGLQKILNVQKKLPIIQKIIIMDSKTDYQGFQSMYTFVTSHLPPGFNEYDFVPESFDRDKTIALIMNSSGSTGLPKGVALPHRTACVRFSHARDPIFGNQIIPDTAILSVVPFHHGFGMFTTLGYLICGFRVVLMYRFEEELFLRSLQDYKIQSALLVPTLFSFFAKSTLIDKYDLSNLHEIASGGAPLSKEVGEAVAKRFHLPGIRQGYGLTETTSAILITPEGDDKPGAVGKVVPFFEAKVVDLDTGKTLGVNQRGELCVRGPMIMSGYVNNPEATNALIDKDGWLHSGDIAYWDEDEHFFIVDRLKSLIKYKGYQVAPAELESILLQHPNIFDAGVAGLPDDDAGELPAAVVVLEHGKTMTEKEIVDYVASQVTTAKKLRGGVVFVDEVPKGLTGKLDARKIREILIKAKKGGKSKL
# Sequence of Cytochrome P450 3A4 (Homo sapiens) (P08684 whole entry, looked up): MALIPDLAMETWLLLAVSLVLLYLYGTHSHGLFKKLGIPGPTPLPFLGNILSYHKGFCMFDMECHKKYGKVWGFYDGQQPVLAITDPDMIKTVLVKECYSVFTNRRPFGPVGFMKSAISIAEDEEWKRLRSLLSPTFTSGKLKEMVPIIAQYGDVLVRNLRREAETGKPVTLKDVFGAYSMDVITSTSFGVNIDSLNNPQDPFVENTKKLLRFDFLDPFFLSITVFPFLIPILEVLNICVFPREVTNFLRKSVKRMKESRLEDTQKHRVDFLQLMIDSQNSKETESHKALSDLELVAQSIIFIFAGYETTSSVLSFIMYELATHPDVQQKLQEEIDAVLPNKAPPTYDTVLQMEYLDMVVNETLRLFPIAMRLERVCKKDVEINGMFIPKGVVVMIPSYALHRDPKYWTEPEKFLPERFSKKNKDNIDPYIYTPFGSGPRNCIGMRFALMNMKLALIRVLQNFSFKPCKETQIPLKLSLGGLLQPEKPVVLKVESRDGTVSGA
structure (smiles),measurement,setting,value
S=P(C1CCCCC1)(C1CCCCC1)[C@H](c1cccnc1)N1CCCC1,Potency,[1],3160 nM (active)
Cc1ccc(O)cc1 (tested in a mixture with another compound),outcome,[2],inactive
C[C@@H](Cc1ccc(O)cc1)NC[C@@H](O)c1cc(O)cc(O)c1,outcome,[3],inactive
same,outcome,[2],inactive
same,outcome,[4],inactive
same,outcome,[5],inactive
same,Potency,3D7,inactive
same,Potency,AS120,inactive
same,Potency,ATS189,inactive
same,Potency,CP191,inactive
same,Potency,CP203,inactive
same,Potency,CP237,inactive
same,Potency,CP250,inactive
same,Potency,CP252,inactive
same,Potency,CP291,inactive
same,Potency,DFO2036,inactive
same,Potency,Dd2,inactive
same,Potency,FAB9,inactive
same,Potency,HB3,inactive
same,Potency,PC49,inactive
same,Potency,W2,inactive
O=C(O)[C@H]1CCN1,Potency,[1],inactive
C[C@H]1CC[C@@]2(NC1)O[C@@H]1C[C@@H]3[C@@H]4CC=C5C[C@@H](O)CC[C@]5(C)[C@@H]4CC[C@]3(C)[C@H]1[C@@H]2C,"activity change, negative = inhibition",[1],33.7% [at 11.4 µM]
C[C@@H]1O[C@@H](O[C@H]2C[C@@H](O)[C@@]3(CO)[C@H]4[C@H](O)C[C@]5(C)[C@@H](C6=CC(=O)OC6)CC[C@]5(O)[C@H]4CC[C@@]3(O)C2)[C@@H](O)[C@H](O)[C@H]1O,outcome,[3],inactive
same,outcome,[2],inactive
same,outcome,[4],inactive
same,outcome,[5],inactive
same,Potency,3D7,inactive
same,Potency,AS120,inactive
same,Potency,ATS189,inactive
same,Potency,CP191,inactive
same,Potency,CP203,inactive
same,Potency,CP237,inactive
same,Potency,CP250,inactive
same,Potency,CP252,inactive
same,Potency,CP291,inactive
same,Potency,DFO2036,inactive
same,Potency,Dd2,inactive
same,Potency,FAB9,inactive
same,Potency,HB3,inactive
same,Potency,PC49,inactive
CSC([N-]/N=C/c1cccc(C)n1)=[S]=[Cu].CS[C@H]([S-])[N-]/N=C/c1cccc(C)n1,Potency,[1],3980 nM (active)
O=C1C[C@@H]2OCC=C3CN4CC[C@]56c7ccccc7N1[C@@H]5[C@@H]2[C@H]3C[C@H]46 (tested in a mixture with another compound),outcome,[3],inactive
same,outcome,[4],inactive
same,outcome,[5],inactive
same,Potency,3D7,inactive
same,Potency,CP191,inactive
same,Potency,CP237,8910 nM (active)
same,Potency,CP250,inactive
same,Potency,CP252,inactive
same,Potency,Dd2,10000 nM (active)
same,Potency,FAB9,inactive
same,Potency,HB3,inactive
same,Potency,PC49,inactive
same,Potency,W2,6750 nM (active)
C=C[C@@H]1CN2CC[C@H]1C[C@H]2[C@H](O)c1ccnc2ccccc12,outcome,[3],inactive
same,outcome,[2],inactive
same,outcome,[4],inactive
same,outcome,[5],inactive
same,Potency,3D7,158 nM (active)
same,Potency,AS120,891 nM (active)
same,Potency,ATS189,794 nM (active)
same,Potency,CP191,501 nM (active)
same,Potency,CP203,675 nM (active)
same,Potency,CP237,1120 nM (active)
same,Potency,CP250,1580 nM (active)
same,Potency,CP252,1120 nM (active)
same,Potency,CP291,675 nM (active)
same,Potency,DFO2036,355 nM (active)
same,Potency,Dd2,891 nM (active)
same,Potency,FAB9,112 nM (active)
same,Potency,HB3,224 nM (active)
same,Potency,PC49,891 nM (active)
same,Potency,W2,338 nM (active)
CC(=O)c1c(O)c(C)c(O)c(Cc2c(O)c3c(c(C(=O)/C=C\c4ccccc4)c2O)OC(C)(C)C=C3)c1O,Potency,[1],6310 nM (active)
